The campaign covered roughly 310,000 compounds. About 14,000 (4.5%) showed an effect of 50% or more. The effect is printed as a negative number. What follows is part of a selection rich in strong results, with near analogues and random picks from the rest.
Each compound was assayed against human ether-à-go-go-related gene (hERG) potassium channel (human, UniProt Q12809) (assay: primary screen, population patch clamp on CHO cells stably expressing hERG; higher = less effect of the substance).
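Note: peak tail current of the secondary pulse compared with the same well before compound.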

Chain of human ether-à-go-go-related gene (hERG) potassium channel (Q12809 whole entry, looked up): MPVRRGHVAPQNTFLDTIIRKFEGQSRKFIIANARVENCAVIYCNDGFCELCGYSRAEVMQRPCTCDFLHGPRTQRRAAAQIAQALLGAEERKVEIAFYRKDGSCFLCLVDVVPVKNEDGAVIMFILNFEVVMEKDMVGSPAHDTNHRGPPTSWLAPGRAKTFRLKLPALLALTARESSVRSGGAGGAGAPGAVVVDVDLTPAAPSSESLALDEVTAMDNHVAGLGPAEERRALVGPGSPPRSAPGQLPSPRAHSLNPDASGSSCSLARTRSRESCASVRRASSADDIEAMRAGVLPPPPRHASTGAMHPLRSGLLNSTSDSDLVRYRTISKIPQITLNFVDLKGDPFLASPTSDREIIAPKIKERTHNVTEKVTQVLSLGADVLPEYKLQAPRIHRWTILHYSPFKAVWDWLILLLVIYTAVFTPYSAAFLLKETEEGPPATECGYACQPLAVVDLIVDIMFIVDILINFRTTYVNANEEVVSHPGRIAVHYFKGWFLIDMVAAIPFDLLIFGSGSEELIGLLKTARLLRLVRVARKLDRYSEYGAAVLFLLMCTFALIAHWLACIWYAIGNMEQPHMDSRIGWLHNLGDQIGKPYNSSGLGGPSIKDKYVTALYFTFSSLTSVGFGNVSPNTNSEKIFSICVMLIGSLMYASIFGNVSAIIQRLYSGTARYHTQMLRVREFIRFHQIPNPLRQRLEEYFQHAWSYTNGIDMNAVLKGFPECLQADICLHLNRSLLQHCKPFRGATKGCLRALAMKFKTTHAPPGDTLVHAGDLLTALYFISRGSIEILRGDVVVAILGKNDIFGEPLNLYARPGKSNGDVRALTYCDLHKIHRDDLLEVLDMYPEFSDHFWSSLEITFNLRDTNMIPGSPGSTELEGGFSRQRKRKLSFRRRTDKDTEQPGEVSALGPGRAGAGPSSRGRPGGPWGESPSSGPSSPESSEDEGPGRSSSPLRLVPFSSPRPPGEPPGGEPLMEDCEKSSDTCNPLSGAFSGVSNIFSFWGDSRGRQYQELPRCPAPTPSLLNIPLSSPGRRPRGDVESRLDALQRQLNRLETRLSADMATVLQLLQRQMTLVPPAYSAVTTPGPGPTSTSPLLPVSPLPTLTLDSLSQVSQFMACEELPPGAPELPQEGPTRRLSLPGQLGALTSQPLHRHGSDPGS

| Compound | hERG current change (%, negative = inhibition) at 10uM |
| --- | --- |
| Cc1ccc(-n2c(C)c(C)c3c(NCCO)ncnc32)cc1 | 6.27% |
| Cn1c(O)c(N=Nc2ccc(S(=O)(=O)N3CCOCC3)cc2)c(=O)n(C)c1=O | 10.8% |
| O=C(OCc1ccccc1)c1cc(S(=O)(=O)N2CCCCC2)ccc1N1CCOCC1 | -27.3% |
| Cc1ccc(SCCCCN2CCOCC2)cc1.Cl | -24.6% |
| Cc1ccc(C)c(-n2c(C)cc(/C=N/NC(=O)c3c(C)nc4cc(C)ccn34)c2C)c1 | -0.122% |
| COc1ccc(S(=O)(=O)NCC2CCCO2)cc1NC(=O)c1ccccc1 (stereo not shown) | -15.4% |
| CC(NS(=O)(=O)c1ccc(Br)cc1)C(=O)NC1CCCCCC1 (stereo not shown) | 5.35% |
| Cc1cc(/C=C(\C#N)C(=O)Nc2ccccc2)c(C)n1-c1cccnc1 | 8.27% |
| CCc1ncc(CN2CCCC(C(=O)Nc3cccc(-c4cccc(C)c4)c3)C2)cn1 (stereo not shown) | -48.8% |
| O=C1CSc2ccccc2N1Cc1ccc(F)cc1 | -38.4% |
| COc1ccc(C2(CNS(=O)(=O)c3ccc(C)cc3)CCOCC2)cc1 | 15.4% |
| Cn1ncc(N)c1C(=O)Nc1cccc(C(F)(F)F)c1 | 1.42% |
| CC(=O)N1CCN(c2ccc(Nc3ncnc4c3oc3ccccc34)cc2)CC1.Cl | -65.9% |
| Cc1ncc(CN2CCCC(C(=O)Nc3ccc(-c4cccc(F)c4)cc3)C2)s1 (stereo not shown) | 1.64% |
| CC(=O)c1ccc(N2CCN(S(=O)(=O)c3ccc4ccccc4c3)CC2)cc1 | 3.28% |
| CN(CC#CCC(c1ccccc1)c1ccccc1)C(C)(C)C.Cl | -83.3% |
| [N-]=[N+]=NC[C@H](Cc1ccccc1)N1CC[C@@H](OCc2ccccc2)CCC1=O | -13.3% |
| COC(=O)CSc1ncnc2c1sc1nc(-c3ccco3)c3c(c12)CC(C)(C)OC3 | 3.01% |
| Cc1c(Cl)c([N+](=O)[O-])nn1CC(=O)N1CCCC1 | -4.86% |
| C=CCc1ccc(OC)c(OC)c1 | 23.8% |
| CC(=O)Nc1ccc(OCC(O)CN2CCN(c3ccc(C)c(Cl)c3)CC2)cc1 (stereo not shown) | -27.7% |
| Cc1cc(C)c(C(=O)CSc2nnc(C)s2)c(C)c1 | 18.2% |
| CCNC(=S)NC1CC2CCC(C1)N2Cc1ccccc1 (stereo not shown) | -20.3% |
| COc1cccc(C(=O)N2CCN(C(=O)COc3ccc4ccccc4c3)CC2)c1 | -47.4% |
| Cl.Oc1ccccc1Nc1nc(NCc2ccco2)c2ccccc2n1 | -29.3% |
| O=C(Nc1ccc(N2CCN(C(=O)c3cccs3)CC2)cc1)c1cccc(F)c1 | -62.6% |
| CCCCOc1ccc(C(=O)Nc2ccc(N3CCN(C(=O)C(C)C)CC3)cc2)cc1 | 6.91% |
| CN(Cc1ccccc1)C1=CC(=[N+]2CCCC2)CC(C)(C)C1.[I-] | -55.4% |

| Compound | hERG current change (%, negative = inhibition) at 10uM |
| --- | --- |
| O=C1CC(c2ccccc2)CCc2sccc2N1 (stereo not shown) | -5.86% |
| Cc1ccc(COC(=O)c2cc([N+](=O)[O-])ccc2N2CCOCC2)cc1 | -53.7% |
| O=S(=O)(c1ccc(Br)cc1Cl)N1CC[NH+](CCO)CC1.[Cl-] | 3.35% |
| CSc1cccc(CN2CCC(Oc3ccc(C(=O)N4CCCCC4)cc3)CC2)c1 | -25.2% |
| Cc1cc(C(=O)COC(=O)CN(C)S(=O)(=O)c2ccc(Cl)cc2)c(C)n1CC1CCCO1 (stereo not shown) | -55.2% |
| OCC1(CCc2ccccc2)CCCN(CCCc2ccccc2)C1 (stereo not shown) | -70.9% |
| COc1ccc(/C=C2\COc3ccccc3C2=O)cc1OC | -17.1% |
| COc1ccc(C[C@@H]2CN3C(=NC[C@@H]3C)N2C[C@H](C)NC(=O)c2ccc(C)c(Br)c2)cc1 | -74.8% |
| Cc1ccc(OCC(O)CNS(=O)(=O)c2ccccc2C(=O)N2CCCCC2)cc1 (stereo not shown) | -13.9% |
| CC(=O)c1cccc(NC(=O)c2ccc3c(=O)n4c(nc3c2)CCCCC4)c1 | -75.5% |
| CC1CN(C(C)C)C(C)CC1OC(=O)c1ccccc1 (stereo not shown) | 15.7% |
| CCN(CC(=O)Nc1ccc(NC(C)=O)cc1)C(=O)CSCC(=O)Nc1ccc(C)cc1 | 2.95% |
| CC1=NN(/C(=N\c2nnc(C)s2)Nc2ccccc2)[C@H](c2ccc(C)cc2)S1 | -13.5% |
| NC(=O)CC(NC(=O)Cc1ccc(Cl)cc1)c1ccc(N2CCC(Cc3ccccc3)CC2)c([N+](=O)[O-])c1 (stereo not shown) | 17.7% |
| COc1ccc(-c2oc3ncnc(NCCN4CCOCC4)c3c2-c2ccc(OC)cc2)cc1 | 2.75% |
| Cc1cc(C)cc(NC(=O)CSc2nc3ccncc3[nH]2)c1 | 8.99% |
| Cc1c(NC(=O)C(C)OC(=O)CC2CC3CCC2C3)c(=O)n(-c2ccccc2)n1C (stereo not shown) | -9.36% |
| COc1ccc(NC(=O)c2ccc(-c3nn(C)c(=O)c4ccccc34)cc2)cc1C(N)=O | 6.4% |
| CC(C)(C)NC(=O)COC(=O)CCC(=O)c1ccc(F)cc1 | 12% |
| O=c1[nH]c2ccc(NS(=O)(=O)c3ccc(Cl)cc3)cc2[nH]1 | 15.8% |
| CCCC(c1nnnn1Cc1ccco1)N1CCN(C2CCCC2)CC1 (stereo not shown) | -31% |
| Cc1ccc(NC(=O)CCc2nnc3ccc(NCc4ccco4)nn23)cc1 | -2.39% |
| O=C(c1ccc(F)cc1)N1CCN(c2cnn(-c3ccccc3)c(=O)c2Cl)CC1 | -48.6% |
| Cc1ccc(OCCC(=O)Nc2ccc(F)c(F)c2)cc1 | -5.62% |
| Cc1nc2ccccc2n1CCOc1ccccc1 | 6.17% |
| N#C/C(C(=O)NCc1ccccc1)=C1/N=C(NC(=O)c2ccco2)c2ccccc21 | 10.3% |
| COc1ccc(-c2cc3nc(C)c(CCC(=O)NCc4ccco4)c(C)n3n2)c(OC)c1 | -12.9% |
